We go through 40 compounds from PubChem BioAssay (NCI).

The panel holds about 83,000 compounds, 20% with a hit somewhere; the sample as a whole holds those more often.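 Assay: single dose, 48 h. Readout: percent growth (0 = no net growth; negative = cell death). Active: <10.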 The source made the active and inactive calls.

This test concerns PC-3 prostate. Nature of the test: NCI-60 one-dose screen, 48 h (100 = growth as untreated, 0 = no growth, -100 = all killed). The following applies: 10 µM unless noted. The protocol:
Growth inhibition of the PC-3 human tumor cell line is measured as a screen for anti-cancer activity. Cells are grown in 96 well plates and exposed to the test compound for 48 hours. Compounds are tested at a single concentration, which is 10^-5 M for most compounds. The reported endpoint is percent growth (GI% or GIPRCNT), where numbers from 0 - 100% represent growth inhibition, and numbers from -100% - 0 represent cell death. For example, a value of 40 represents 60% growth inhibition. A value of 0 means no net growth occurred over the course of the experiment. A value of -40 indicates 40% of cells at the beginning of the experiment died by the end of the experiment. A value of -100 means all cells are dead at the end of the experiment.
NCI-60 Human Tumor Cell Lines Screen was performed using the standard one-dose NCI protocol, which is described in more detail at https://dtp.cancer.gov/discovery_development/nci-60/default.htm.
Compounds with GIPRCNT values below 10 were considered active. Activity score was based on GIPRCNT using the following formula: […]
Score is 0 for GIPRCNT values of 100 or above, 50 for GIPRCNT values of 0, and 100 for GIPRCNT values of -100.
Turning to `CCCCCCCCCCCCCCCCCCOc1ccccc1COP(=O)(O)OOCC[N+](C)(C)C`, the growth was -25.5% (active). With `CC12CCC3C(C=CC4=C(N)C(=O)CCC43C)C1CCC2=O` (stereo not given), the growth was 46.5% (inactive). In the case of `O=C1NC(=O)C(=Cc2ccc(OCCCCC3CCCCC3)c(Cl)c2)C(=O)N1`, the growth was 88.4% (inactive). Next, `Clc1cccc(N2COOC3(OOC2)C2CC4CC(C2)CC3C4)c1`: 74.8% (inactive).

Take `COC(=O)[C@@H](C)C[C@H](Cc1ccccc1)NC(=O)c1csc([C@@H](C[C@H](C(C)C)N(C)C(=O)[C@@H](NC(=O)[C@H]2CCCCN2C)C2CCCCC2)OC(C)=O)n1`: the growth was 5.7% (active).

Turning to `C[C@]12CC[C@H]3[C@@H](C[C@@H]4SC(Nc5ccccc5)=N[C@@]45CC(O)CC[C@]35C)[C@@H]1CCC2O` (stereo not given in full), the growth was 39.2% (inactive). For the compound `COC(=O)[C@@H](C)C[C@H](Cc1ccccc1)NC(=O)c1csc([C@@H](C[C@H](C(C)C)N(C)C(=O)[C@H](C)NC(=O)[C@H]2CCCCN2C)OC(C)=O)n1`, the growth was 19.6% (inactive). Next, `O=C(N/N=C\c1ccc(N(CCCl)CCCl)cc1Cl)c1cccnc1`: 92.9% (inactive); `COc1ccc(/C=C\c2cc(OC)c(OC)c(OC)c2)c(NS(=O)(=O)c2ccc(F)cc2)c1O`: 31.3% (inactive); `NC1CC2CCCCC2CC1(O)c1ccccc1` (stereo not given): 92.8% (inactive). Next, `COC(=O)C1CCC(NC(=O)c2csc([C@@H](C[C@H](C(C)C)N(C)C(=O)[C@@H](NC(=O)[C@H]3CCCCN3C)C(C)C)OC(C)=O)n2)CC1` (stereo not given in full): 28.9% (inactive); `CCC[CH2][Sn]([CH2]CCC)([CH2]CCC)[O]c1ccc(Cl)cc1Cl`: -70% (active). `CC[C@H](C)[C@@H]([C@@H](CC(=O)N1CCC[C@H]1[C@H](OC)[C@@H](C)C(=O)N[C@H](C)[C@@H](O)c1ccccc1)OC)N(C)C(=O)[C@@H](NC(=O)[C@@H](NC)C(C)C)C(C)C`: the growth is 29.1% (inactive).

Take `CCCCCCCCC(CO)NCCc1ccccc1` (stereo not given): the growth is 73.5% (inactive).

On to `CC(=O)c1ccc(C(=O)NCC2CCC3(CC2)OOC2(CCCCC2)OO3)cc1`, for which the growth is 71% (inactive). Next, `CNC12C3C4C1C1C2C3C41C(=O)N[C@H](C(=O)N(C)[C@H](C[C@@H](OC(C)=O)c1nc(C(=O)N[C@@H](Cc2ccccc2)C[C@H](C)C(=O)OC)cs1)C(C)C)C1CC1` (stereo not given in full): 16.9% (inactive); `CN(C)C(=O)Oc1ccccc1`: 94.8% (inactive). On to `C[C@@H]1CCC2[C@@H](C)[C@H](OC(=O)CCC(=O)NCCNC(=O)Cc3cc(=O)oc4cc(N(C)C)ccc34)O[C@@H]3O[C@]4(C)CC[C@@H]1C23OO4` (stereo not given in full), for which the growth was 19.1% (inactive). As for `Cn1cc(C2=C(c3cn(C4CCN(Cc5ccccn5)CC4)c4ccccc34)C(=O)NC2=O)c2ccccc21`, the growth is 92.2% (inactive). Next, `CCCCCCCCOC(=O)CCN1CC1`: 104% (inactive); `CN1CC(=O)N(O)C1(C)c1cccnc1` (stereo not given): 95.8% (inactive).

Take `CC(=O)O[C@H]1C(=O)[C@@]2(C)[C@H]([C@H](OC(=O)c3ccccc3)[C@]3(O)C[C@H](OC(=O)[C@H](OC(=O)OCC4COC(C)(C)O4)[C@@H](NC(=O)c4ccccc4)c4ccccc4)C(C)=C1C3(C)C)[C@]1(OC(C)=O)CO[C@@H]1C[C@@H]2O` (stereo not given in full): the growth is 38.7% (inactive). `CCOC(=O)CCC(NC(=O)C(Cc1ccc(N(CCCl)CCCl)cc1)NC=O)C(=O)OCC` (stereo not given): the growth was 71.7% (inactive). Next, `Cc1cc(N(CCCl)CCCl)ccc1C=Nc1cccnc1`: 63.1% (inactive); `CN1C(=O)C(=Cc2cn(Cc3ccccc3)c3ccccc23)C(=O)N(C)C1=O`: 84.8% (inactive). Next, `Clc1cc(N2CC2)nc(N2CC2)n1`: 65.2% (inactive); `COc1ccc(O)c(CNC(=O)CN2CCCC2=O)c1`: 92.1% (inactive); `CC[C@H](C)[C@H](NC(=O)c1ccccn1)C(=O)N(C)[C@H](C[C@@H](OC(C)=O)c1nc(C(=O)N[C@@H](Cc2ccccc2)C[C@H](C)C(=O)OC)cs1)C(C)C`: 24.5% (inactive). With `COC(=O)[C@@H](C)C[C@H](Cc1ccccc1)NC(=O)c1csc([C@@H](C[C@H](C(C)C)N(C)C(=O)[C@@H](NC(=O)[C@H]2CCCCN2C)C(C(F)(F)F)C(F)(F)F)OC(C)=O)n1`, the growth is 27.2% (inactive). In the case of `C[C@]12CC[C@H]3[C@@H](CC4SC(N)=NC45C/C(=N/NC(N)=O)CC[C@]35C)[C@@H]1CCC2=O` (stereo not given in full), the growth was 57.3% (inactive). Regarding `C[C@@H]1C[C@@]2(C)[C@@H](CC[C@@H]3[C@@H]2CC[C@]2(C)C(=O)CC[C@@H]32)CC1=O`, the growth is 97.3% (inactive). With `c1ccc(Nc2nc(-c3ccccc3)c[se]2)cc1`, the growth was 83.6% (inactive). In the case of `CC(=O)O[C@H](C[C@H](C(C)C)N(C)C(=O)[C@@H](NC(=O)[C@H]1CCCCN1C)C(C)(C)C)c1nc(C(=O)N[C@@H](Cc2ccccc2)C[C@H](C)C(=O)O)cs1`, the growth was 25.1% (inactive). Next, `Clc1cccc(Cl)c1Cl`: 103% (inactive); `CC[C@H](C)[C@H](NC(=O)NC(C)(C)C)C(=O)N(C)[C@H](C[C@@H](OC(C)=O)c1nc(C(=O)N[C@@H](Cc2ccccc2)C[C@H](C)C(=O)OC)cs1)C(C)C`: 11.3% (inactive); `O=C(O)C(O)C(O)C1[O][Sb]([c]2ccc([N+](=O)[O-])cc2)[O]C1CO` (stereo not given): 100% (inactive). As for `O=C(c1ccccc1O)c1[nH]c(Cl)c(Cl)c1-n1c(C(=O)c2ccccc2O)cc(Cl)c1Cl`, the growth was -13.4% (active). Consider `COC(=O)[C@H](Cc1c[nH]c2ccccc12)NC(=O)[C@@H](OC)[C@@H]1Cc2cc3cc(OC4CC(OC5CC(O)C(O)C(C)O5)C(O)C(C)O4)c(C)c(O)c3c(O)c2C(=O)[C@H]1OC1CC(OC2CC(OC3CC(C)(O)C(O)C(C)O3)C(O)C(C)O2)C(O)C(C)O1` (stereo not given in full), for which the growth is -10.4% (active). For `COc1ccc(N(CC(=O)NCCC[Te]c2ccccc2)C(=O)CNC(=O)OC(C)(C)C)cc1`, the growth is 8.59% (active).

For the compound `CC(C)=CCC/C(C)=C/C=N\N=C(/N)N[N+](=O)[O-]`, the growth was 97.6% (inactive).
